Experimental data published in PubChem BioAssay (NCATS).
Results filed as inconclusive are left out. Entries that show only a call come without a potency. The source made the active and inactive calls. The call rests on the fitted dose curve; in most records, active means well fitted inhibition curve with a large enough effect; inconclusive means small, poorly fitted or top-dose-only effect; inactive means no such curve, though single readings can be large or run the other way.

Tests used:
[1] = system: Zika virus NS2B-NS3 protease (unlinked complex); assay: Primary screen GU Rhodamine qHTS for Zika virus inhibitors: Unlinked NS2B-NS3 protease assay (AID 1347159); further: nearly all actives have a fitted effect of over 60% in size
Procedure, shortened: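 Noncovalent NS2B hydrophilic domain–NS3 protease domain complex (25 nM) preincubated 15 min at room temperature with compounds (up to 114 microM) in 10 mM Tris-HCl pH 8.0, 0.01% Tween 20; 1.5 microM Rhodamine110 substrate added, fluorescence change over 15 min fitted to Hill equation.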

[2] = system: Zika virus NS2B-NS3 protease (linked construct); assay: Primary screen NINDS Rhodamine qHTS for Zika virus inhibitors (AID 1347160); further: nearly all actives have a fitted effect of over 55% in size
Procedure, shortened: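 Purified linked NS2B-NS3 protease (NS2B hydrophilic domain joined to NS3 protease by flexible linker), 25 nM in 10 mM Tris-HCl pH 8.0, 0.01% Tween 20. Compounds titrated, 15 min preincubation at room temperature; 1.5 microM Rhodamine110 substrate, FITC fluorescence change over 15 min.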

C[C@@H]1[C@H]2[C@H](O[C@@H]3O[C@H](CO)[C@@H](O)[C@H](O)[C@H]3O)OC=C(C(=O)O)[C@H]2C[C@@H]1O
Potency [1]: inactive | Potency [2]: inactive

C[C@@]12CC[C@@H]3[C@@](CC[C@H]4[C@@]3(C)CCC[C@@]4(C)C(=O)O)(CC1=O)C2
Potency [1]: inactive | Potency [2]: inactive

CCCN1CCC(c2cccc(S(C)(=O)=O)c2)CC1
Potency [1]: inactive | Potency [2]: inactive

CC(C)/C=C1\NC(=O)C(C(C)C)n2c1nc1c(c2=O)C=CC=CO1 (stereo not given)
Potency [1]: inactive | Potency [2]: inactive

CC1OC(OC2CCC3(C)C(CCC4(C)C3CC=C3C5CC(C)(C)CCC5(C(=O)OC5OC(CO)C(O)C(O)C5O)CCC34C(=O)O)C2(C)C)C(O)C(O)C1O (stereo not given)
Potency [1]: inactive | Potency [2]: inactive

C[C@@H]1CC[C@]2(C(=O)O[C@@H]3O[C@H](CO)[C@@H](O)[C@H](O)[C@H]3O)CC[C@]3(C)C(=CCC4[C@@]5(C)C[C@@H](O)[C@H](O)[C@](C)(C(=O)O)C5CC[C@]43C)[C@@H]2[C@]1(C)O (stereo not given in full)
Potency [1]: inactive | Potency [2]: inactive

COc1ccc([C@@H]2OC[C@H]3[C@@H]2CO[C@@H]3c2ccc(OC3OC(CO)C(O)C(O)C3O)c(OC)c2)cc1OC (stereo not given in full)
Potency [1]: inactive | Potency [2]: inactive

O=C(O)Cc1cn(C2OCC(O)C(O)C2O[C@@H]2O[C@H](CO)[C@@H](O)[C@H](O)[C@H]2O)c2ccccc12 (stereo not given in full)
Potency [1]: inactive | Potency [2]: inactive

C=C1CC2C(C)(CCC(=O)O)C(C(C)(C)O)CCC2(C)C2C(=O)OC(C)(C(=O)OC)C(=O)C12C (stereo not given)
Potency [1]: inactive | Potency [2]: inactive

O=C1CSc2ccccc2N1Cc1cccc(C(F)(F)F)c1
Potency [1]: inactive | Potency [2]: inactive
